Screening results (PubChem)
MT1-MMP txn act: activates MT1-MMP transcription; HT1080 MT1-MMP promoter luciferase reporter, luminescence, overnight; active compounds read high; activation factor at 10 µM; 86,000 compounds, 0.16% hits; AID 750;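 active means activation factor of at least 2 for MT1-MMP transcription at 10 µM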
ERa coact pot: ER-alpha (human) coactivator binding potentiation | P03372 | TR-FRET ERalpha-LBD/SRC-Cy5 coactivator binding, 2 h; 100 = basal binding, no effect | coactivator binding (% of control), % at 25.6 µM | 86,000 compounds, 1.3% hits | AID 639; in the data active means activity above about 200%;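 further: binding measured in presence of low estradiol as agonist stimulus; 0% = peptide alone without receptor and 100% = receptor with peptide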
Candida biofilm: kills Candida albicans biofilms | C. albicans biofilm + clotrimazole, Alamar Blue | AID 834 | 85,000 compounds, 0.14% hits | inhibition, % at 6 µM;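 active means inhibition above 20%; inactive means inhibition below 20%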;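 further: preformed 24 hr biofilms exposed to compound for 48 hr; 0% = biofilm without compound and 100% = blank killed by clotrimazole plus chlorhexidine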
EphB4 ephrin blk: EphB4-ephrin-B2 interaction antagonism. EphB4 LBD / TNYL-RAW-Alexa532 peptide, fluorescence polarization. P54760. 97,000 compounds, 0.15% hits. AID 720. inhibition, % at 7 µM;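 active means inhibition above the screen-wide mean inhibition plus 3 SD, cut at about 15% in these data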;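 further: 0% = DMSO wells and 100% = excess unlabeled TNYL-RAW peptide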
Target sequence (P54760 whole entry, looked up, the tested form may be a part): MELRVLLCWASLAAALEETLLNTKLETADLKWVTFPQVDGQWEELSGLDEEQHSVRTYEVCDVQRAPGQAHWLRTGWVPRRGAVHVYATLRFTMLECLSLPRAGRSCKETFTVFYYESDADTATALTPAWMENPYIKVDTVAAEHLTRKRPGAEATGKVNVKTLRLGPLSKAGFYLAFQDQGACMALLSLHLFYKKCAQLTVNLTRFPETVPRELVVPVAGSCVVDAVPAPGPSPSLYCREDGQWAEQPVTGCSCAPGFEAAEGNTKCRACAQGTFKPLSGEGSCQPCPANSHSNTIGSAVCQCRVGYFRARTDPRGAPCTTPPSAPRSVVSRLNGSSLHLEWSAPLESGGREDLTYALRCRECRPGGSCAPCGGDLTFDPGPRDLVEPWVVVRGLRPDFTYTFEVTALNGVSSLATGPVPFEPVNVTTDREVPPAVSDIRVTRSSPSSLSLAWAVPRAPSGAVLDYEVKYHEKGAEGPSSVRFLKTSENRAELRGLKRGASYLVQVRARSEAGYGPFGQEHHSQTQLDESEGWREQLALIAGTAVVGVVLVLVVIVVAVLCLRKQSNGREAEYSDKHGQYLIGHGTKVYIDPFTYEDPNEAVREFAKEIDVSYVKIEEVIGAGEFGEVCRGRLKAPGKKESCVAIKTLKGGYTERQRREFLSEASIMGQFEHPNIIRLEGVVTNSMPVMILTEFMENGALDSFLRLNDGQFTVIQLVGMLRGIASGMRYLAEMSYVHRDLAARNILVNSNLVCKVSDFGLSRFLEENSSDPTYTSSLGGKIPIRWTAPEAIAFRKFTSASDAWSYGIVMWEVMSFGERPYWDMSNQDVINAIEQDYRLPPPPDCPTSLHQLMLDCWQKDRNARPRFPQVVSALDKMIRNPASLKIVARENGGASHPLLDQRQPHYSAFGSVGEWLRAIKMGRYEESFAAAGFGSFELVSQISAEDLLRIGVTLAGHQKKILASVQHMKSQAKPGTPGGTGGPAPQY
ERa SRC1 inh: ER-alpha (human) coactivator binding inhibition; P03372; inhibition, % at 25.6 µM; AID 629; TR-FRET ER-alpha LBD / SRC-1 peptide, estradiol-bound; 86,000 compounds, 1.7% hits; in the data active means inhibition above about 50%;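 further: 0% = receptor plus peptide control and 100% = peptide only without receptor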
ERb SRC1 inh: blocks coactivator binding to human estrogen receptor beta; Q92731; 86,000 compounds, 1.3% hits; inhibition, % at 25.6 µM; AID 633; TR-FRET ER-beta LBD / SRC1-Cy5 peptide binding; receptor agonist-loaded with 1 µM estradiol;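 active means compounds whose percent inhibition of the receptor-coactivator binding signal exceeds about 50% in the single-dose screen, limit read from the data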;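 further: 0% = receptor plus peptide wells without compound and 100% = peptide-only wells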
Active calls of the source: *; · = not tested or not shown; [ ] = dose if it differs, or a comment. Only some compounds are listed: those with a hit (about 3.2% of all), similar ones and a draw of the others.

SMILES	MT1-MMP txn act	ERa coact pot	Candida biofilm	EphB4 ephrin blk	ERa SRC1 inh	ERb SRC1 inh
CCn1c(SCC(=O)NC(=O)NCc2ccco2)nnc1-c1cccs1	1.1	136	3	-7	33	17
O=C(c1cc2ccccc2o1)c1nc2c(n1O)CCCCC2	1.5	104	10	1	-5	-10
COc1ccc(-c2nnc(SCc3cc(C)ccc3C)n2N)cc1	1.3	74	13	1	3	-7
Cc1ccccc1Nc1nnc(SCC(=O)NC(=O)NCc2ccco2)s1	1.2	102	·	·	75*	56*[fluorescence artefact?]
O=C(Nc1sc2c(c1C(=O)NCc1ccco1)CCCC2)c1ccc2c(c1)OCO2	1.8	136	-3	-1	14	62*[fluorescence artefact?]
O=C(Nc1ccc2c(c1)OCO2)c1cc2ncc(Br)cn2n1	1.3	71	2	-3	77*[fluorescence artefact?]	67*[fluorescence artefact?]
COc1cc2c(cc1NC(=O)C(C)OC(=O)C1CC(=O)N(Cc3ccco3)C1)oc1ccccc12 (stereo not drawn)	2.1*	107	5	4	10	13
CCC1(N(C(C)=O)c2ccc(OC)cc2)C(=O)c2ccccc2C1=O	1.1	117	2	9	-7	-8
Cc1cccn2c(=O)c3cc(C#N)c(=O)n(Cc4cccnc4)c3nc12	1.1	122	-2	·	-4	-4
COC(=O)c1ccc(Cl)c(NC(=O)NC2CCCCC2)c1	1.2	244*[fluorescence artefact?]	11	3	44	27
Cc1ccc(S(=O)(=O)c2c(COC(=O)c3ccccc3Cl)c(-c3ccccc3)nn2C)cc1	1.2	99	4	4	1	2
COCc1cc(CN2CCCC2)c(O)c2ncccc12	0.8	92	6	4	3	13
O=C(NCc1ccccn1)c1ccc(/C=N/O)nc1	1.1	92	9	0	1	66*[fluorescence artefact?]
Cc1cc(C)n(CC(O)COCc2ccco2)n1 (stereo not drawn)	1.1	120	3	-4	-7	-10
COc1ccc(Cn2c(C)c(C)c(C#N)c2NC(=O)Nc2cccc(C)c2)cc1	1.1	76	7	-2	70*[fluorescence artefact?]	50*
Cc1nc2c(o1)CCc1ccccc1C2N1CCN(C)CC1 (stereo not drawn)	1.3	110	0	1	3	0
O=C(NCCc1ccccc1)C1CCN(S(=O)(=O)c2cccnc2)CC1	1.1	114	22*	-8	58*[fluorescence artefact?]	-3
Clc1ccc(-c2nnc3sc(Cc4cccs4)nn23)cc1	1.2	83	5	·	35	33
COc1ccc(-c2noc(-c3ccc(Br)o3)n2)cc1OC	1.5	387*[fluorescence artefact?]	-2	-4	-2	-1
COCCn1c(SCC(=O)Nc2ccc(NC(=O)c3ccco3)c(OC)c2)nc2ccccc2c1=O	1	160	-1	2	29	25
CCc1nnc(NC(=O)c2c(O)c3cccc4c3n(c2=O)CC4)s1	1	103	-1	·	9	14
Cc1cc(=O)n2cc(-c3ccccc3)nc2[nH]1	·	·	·	-8	·	·
O=[N+]([O-])c1ccc(C(=Nc2cccc3ccccc23)N2CCOCC2)cc1	·	·	·	-9	·	·
Cc1ccc(OC(C)C)c(CN(CCO)CCO)c1	1.1	104	1	-6	-3	-3
CCOC(=O)C1CCCN(C(=O)c2cc3c(-c4cccc(OC)c4)nn(C)c3s2)C1 (stereo not drawn)	0.9	104	7	6	-2	4
SMILES	MT1-MMP txn act	ERa coact pot	Candida biofilm	EphB4 ephrin blk	ERa SRC1 inh	ERb SRC1 inh
CCc1ccccc1NC(=O)CSc1nc2c(c(-c3ccco3)c1C#N)CCCC2	1.1	301*[fluorescence artefact?]	-4	0	10	11
CCn1cc(C(=O)NC2CCc3ccccc32)c(=O)c2ccc(C)nc21 (stereo not drawn)	1.1	425*[fluorescence artefact?]	0	-8	-10	15
CCC(=O)Nc1cc2c(cc1C(=O)c1ccccc1)OCCO2	1.1	·	·	0	·	·
C=CCSc1nncn1/N=C/c1ccc(OC)cc1	2*	96	5	-1	-6	-9
COC(=O)c1c(NC(=O)Cc2cccs2)sc2c1CCCC2	1.4	57	-2	3	90*[fluorescence artefact?]	74*
COc1ccc(OC)c2sc(NC(=O)c3ccc(Br)s3)nc12	1.1	126	7	·	82*[fluorescence artefact?]	70*[fluorescence artefact?]
CCC(Sc1nc(C)cc(C)n1)C(=O)Nc1ccc(Cl)cn1 (stereo not drawn)	2*	113	-4	6	-4	-6
Cc1nc2ccc3nc(NC(=O)c4ccc5c(c4)OCCO5)sc3c2s1	1.3	418*[fluorescence artefact?]	5	-7	62*[fluorescence artefact?]	44
CCN1CCc2nc(SCC(=O)Nc3ccc(OC)cc3)c(C#N)cc2C1	1.1	11	3	·	39	5
COc1ccc(CN2CCN(S(=O)(=O)c3ccc(F)cc3)CC2)cc1OC	1.1	101	8	2	-3	-4
COc1ccc(CCN2C(=O)C3C4C=CC(C3C2=O)C2C(=O)N(CCc3ccc(OC)c(OC)c3)C(=O)C42)cc1OC (stereo not drawn)	0.9	108	-6	7	0	-6
N#CC(C(=O)Nc1cccc(Cl)c1)=C1Nc2ccccc2N1	·	105	3	-3	-13	-7
O=C(Nc1ccc2c(c1)nc1n2CCSC1)c1ccco1	0.5	123	1	-1	80*	61*[fluorescence artefact?]
CSc1nc2ccc3nc(NC(=O)c4cccs4)sc3c2s1	1.4	182	5	5	69*[fluorescence artefact?]	79*[fluorescence artefact?]
O=C(Nc1cccnc1)C1COc2ccccc2O1 (stereo not drawn)	1.1	82	-4	16*	10	16
COC(=O)[C@@]1(Cc2ccc(OC)cc2)[C@H]2c3cc(C(=O)N4CCCC4)n(Cc4cc(F)c(F)c(F)c4)c3C[C@H]2CN1C(=O)c1ccccc1	1.2	·	·	·	·	·
CN1C(=O)c2ccccc2C(C(=O)NCC2CCCO2)C1c1c[nH]c2ccccc12 (stereo not drawn)	·	97	6	0	-6	81*[fluorescence artefact?]
Cc1ccc(CNc2nc3ccccc3n3nnnc23)cc1	1.4	209*[fluorescence artefact?]	8	·	51*	38
O=c1c(C=Nc2ccc(Cl)cc2)c[nH]n1-c1cccc(Cl)n1	·	·	·	1	·	·
COc1ccccc1-c1cc2nc(C)c(CCC(=O)NC(C)CCc3ccco3)c(C)n2n1 (stereo not drawn)	·	89	6	2	-6	-6
CCc1c(C)sc(NC(=O)c2cc(C)no2)c1C#N	1	100	12	8	-3	-4
CCC(=O)NCc1cc(-c2nn(C)c(=O)c3ccccc23)ccc1C	1.1	115	4	3	-3	-7
CCOc1cc(C)c(S(=O)(=O)Nc2ccc3cn[nH]c3c2)cc1C	·	·	·	1	·	·
CSc1nc(SCCO)c2sc3nc(-c4ccco4)c4c(c3c2n1)CC(C)(C)OC4	·	·	·	-3	·	·
Brc1ccccc1-c1nnc(CSc2nnnn2-c2ccccc2)o1	1.2	88	-1	-10	51*	27
